Hits are enriched below; roughly 0.4% of the tested compounds scored in any of these assays.
HRas wt GTP bind – modulators of GTP binding to human HRas wildtype | P01112 | GST-Ras wt beads, Bodipy-FL-GTP binding, flow cytometry; actives lie on both sides | GTP binding activity, % at 10 µM | 190,000 compounds, 0.14% hits | AID 759;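 active = GTP binding activity at least 20% away from the 100% baseline, either lowered as inhibitor or raised as activator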
Target sequence (P01112 whole entry, looked up): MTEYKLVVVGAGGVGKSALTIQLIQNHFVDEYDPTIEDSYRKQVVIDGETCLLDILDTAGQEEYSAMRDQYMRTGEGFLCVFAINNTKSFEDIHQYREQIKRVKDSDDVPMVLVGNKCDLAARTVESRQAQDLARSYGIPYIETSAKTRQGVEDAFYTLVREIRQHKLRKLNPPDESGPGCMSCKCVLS
Rab2A wt mod – changes GTP binding to wildtype dog Rab2A, up or down. P61105. GST-Rab2 wt beads, Bodipy-GTP binding, flow cytometry. GTP binding activity, % at 10 µM. 190,000 compounds, 0.19% hits;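 active = GTP binding activity at least 20 points away from 100%, either lowered or raised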
Rac1 act GTP bind – human Rac1 activated mutant GTP binding change | percent activity (GTP binding), % at 10 µM | P63000 | GST-Rac1 activated beads, fluorescent GTP binding, flow cytometry; actives lie on both sides; 100% means binding = to untreated wells | 190,000 compounds, 0.11% hits;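 active = GTP binding at least 20 percentage points away from the 100% baseline, in either direction, so actives lie on both sides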
Rac1 wt modul – human Rac1 wildtype GTP binding, inhibitors and activators; P63000; GST-Rac1 beads, fluorescent GTP binding, flow cytometry; actives lie on both sides; 0 = cold GTP competed, 100 = untreated; GTP binding activity (% of control), % at 10 µM; 190,000 compounds, 0.27% hits;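 active = GTP binding activity at least 20 points away from the 100% control level, either lower or higher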
Rab7 wt modul – modulators of GTP binding to dog Rab7 wildtype GTPase | GTP binding activity (percent of control), % at 10 µM | GST-Rab7 beads, fluorescent GTP binding, flow cytometry; actives lie on both sides; untreated = 100%, excess cold GTP = 0% | 190,000 compounds, 0.055% hits;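 active = fluorescent GTP binding to Rab7 beads changed by at least 20 points from the 100% baseline, either direction, mostly lower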;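 note: median green fluorescence of bound Bodipy-FL-GTP per Rab7 bead population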
Cdc42 wt – changes GTP binding to wildtype human Cdc42 | GST-Cdc42 beads, Bodipy-GTP binding, flow cytometry; actives lie on both sides | percent activity (GTP binding), % at 10 µM | 190,000 compounds, 0.2% hits | AID 761;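 active = percent activity GTP binding at least 20 points away from the 100% baseline, either down as inhibitor or up as activator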;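 note: median bead fluorescence of bound Bodipy-FL-GTP at 100 nM; below 100% means less GTP binding so inhibitor and above means activator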
Target sequence (P60953 whole entry, looked up): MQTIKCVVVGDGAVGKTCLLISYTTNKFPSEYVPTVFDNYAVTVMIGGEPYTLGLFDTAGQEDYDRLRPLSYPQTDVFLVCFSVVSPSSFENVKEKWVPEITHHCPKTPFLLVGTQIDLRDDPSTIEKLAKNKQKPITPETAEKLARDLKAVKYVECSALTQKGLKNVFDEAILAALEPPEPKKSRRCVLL
A number is an active result; . = inactive; [ ] = dose if it differs, or a comment.

SMILES	HRas wt GTP bind	Rab2A wt mod	Rac1 act GTP bind	Rac1 wt modul	Rab7 wt modul	Cdc42 wt
COc1cc(/C=N/NC(=O)Nc2cccc3nsnc23)cc(OC)c1OC	58	59	75	76	.	56
COc1ccc(CNc2nc3c(c(=O)n(Cc4ccc(Br)cc4)c(=O)n3C)n2C)cc1	.	.	79	.	.	.
CC(OC(=O)CCc1nc2ccccc2[nH]c1=O)c1ccccc1 (stereo unspecified)	.	.	.	.	.	.
Cc1cccc(-c2nnc3n2N=C(c2ccccc2)CS3)c1	.	.	.	.	.	.
COc1ccc(C(=O)NCC(=O)OCC(=O)N2CCc3ccccc32)cc1	.	.	.	.	.	.
COc1ccccc1Oc1ccccc1C(=O)O	.	.	.	130.0[activator]	.	122.0[activator]
Cc1ccc(-c2ccc(/C=C(\C#N)C(=O)Nc3cc(C)nn3-c3ccccc3)o2)cc1	127[activator]	.	120[activator]	.	.	.
CCOC(=O)c1c2c3c(c(Cl)ccc3[nH]c1=O)C(=O)c1ccccc1-2	44	44	65	45	.	41
O=C(O)c1cccc(-n2cccc2/C=C2/NC(=O)N(c3ccc(Cl)cc3)C2=O)c1	.	75	76	67	.	72
COc1ccc(-c2noc(CCC(=O)N3CCN(c4cc(C)ccc4C)CC3)n2)cc1	.	78	75	.	.	.
Cc1nc2ccc(Cl)cc2c(-c2ccccc2Cl)c1CC(=O)O	.	.	.	.	.	.
COc1cccc(NC(=O)c2ccc(NC(=O)C3CC(=O)OC34CCCCC4)cc2)c1 (stereo unspecified)	.	.	.	.	.	.
Oc1ccc(C2=Nn3c(nnc3-c3ccco3)SC2)cc1O	47.0	47.0	65.0	51.0	70.0	49.0
Cn1cc(C=C2C(=O)CC(C)(C)CC2=O)c2ccccc21	38	32	34	33	20	31
CCOC(=O)c1cccc(C(=O)Nc2nc3ccc(OC)cc3s2)n1	.	.	.	.	.	.
CCOC(=O)C1(C)Oc2ccc(S(=O)(=O)CC)cc2NC1=O (stereo unspecified)	.	.	.	.	.	.
Cc1ccc(S(=O)(=O)N(CC#N)CC#N)cc1	.	.	.	.	.	.
c1ccc(Cn2c(NCc3ccncc3)nc3ccccc32)cc1	.	.	.	.	.	.
CCNc1cc2n(c(=O)n1)CCc1cc(OC)c(OC)cc1-2	.	.	.	.	.	.
Cc1cc(=O)[nH]c2ccccc12	.	.	.	.	.	.
COc1cc(NS(=O)(=O)c2ccc(NC(=O)/C=C/c3cccc([N+](=O)[O-])c3)cc2)ncn1	.	.	.	79	.	.
CCn1c(SCC(=O)O)nnc1-c1cc2c(C)nn(-c3ccccc3)c2s1	.	.	.	79	.	.
O=C(Nc1cccc(S(=O)(=O)N2CCCC2)c1)c1ccc2c(c1)OCO2	.	.	.	.	.	.
CCC(C)N=C1Sc2nc3ccc(C)cc3cc2CN1CCOC (stereo unspecified)	.	.	.	.	.	.
Nc1nnc(SCc2nnc(-c3ccccc3)o2)s1	.	.	.	.	.	.
SMILES	HRas wt GTP bind	Rab2A wt mod	Rac1 act GTP bind	Rac1 wt modul	Rab7 wt modul	Cdc42 wt
Cc1ccc(/C=N/N(C)C2=NS(=O)(=O)c3ccccc32)o1	66.0	65.0	.	64.0	.	64.0
Cc1ccc(/C=C(\CCC(=O)O)c2nc3ccccc3s2)cc1[N+](=O)[O-]	.	79	78	.	.	.
O=c1c2c(-c3ccccc3)csc2nc2c3ccccc3c(NCCN3CCOCC3)nn12	65	65	.	55	70	69
CCSC1=NCCN1C(=O)c1ccc(S(=O)(=O)N(C)C)cc1	.	.	.	.	.	.
CN(/N=C/c1ccc(Br)o1)C1=NS(=O)(=O)c2ccccc21	.	.	.	77.0	.	.
COc1ccc(N2CCN(C(C)C(=O)N3CCCC3)CC2)cc1 (stereo unspecified)	.	.	.	.	.	.
O=C(N/N=C/c1nn(-c2ccccc2)cc1-c1ccc(Cl)cc1)c1ccncc1	.	.	.	.	.	.
COc1cc2ncnc(NCc3cccs3)c2cc1OC	.	.	.	.	.	.

Screens (PubChem)
